Legend:
[1] = molecular target: Sphingosine kinase 1 (Homo sapiens) (UniProt Q9NYA1); conditions: at 1 µM;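 further: mean SPHK1 inhibition value reported from the GSK PKIS kinase panel screen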
[2] = molecular target: T1, Sphingosine kinase 2 (Homo sapiens) (UniProt Q9NRA0); conditions: at 0.1 µM
T1 sequence (whole entry): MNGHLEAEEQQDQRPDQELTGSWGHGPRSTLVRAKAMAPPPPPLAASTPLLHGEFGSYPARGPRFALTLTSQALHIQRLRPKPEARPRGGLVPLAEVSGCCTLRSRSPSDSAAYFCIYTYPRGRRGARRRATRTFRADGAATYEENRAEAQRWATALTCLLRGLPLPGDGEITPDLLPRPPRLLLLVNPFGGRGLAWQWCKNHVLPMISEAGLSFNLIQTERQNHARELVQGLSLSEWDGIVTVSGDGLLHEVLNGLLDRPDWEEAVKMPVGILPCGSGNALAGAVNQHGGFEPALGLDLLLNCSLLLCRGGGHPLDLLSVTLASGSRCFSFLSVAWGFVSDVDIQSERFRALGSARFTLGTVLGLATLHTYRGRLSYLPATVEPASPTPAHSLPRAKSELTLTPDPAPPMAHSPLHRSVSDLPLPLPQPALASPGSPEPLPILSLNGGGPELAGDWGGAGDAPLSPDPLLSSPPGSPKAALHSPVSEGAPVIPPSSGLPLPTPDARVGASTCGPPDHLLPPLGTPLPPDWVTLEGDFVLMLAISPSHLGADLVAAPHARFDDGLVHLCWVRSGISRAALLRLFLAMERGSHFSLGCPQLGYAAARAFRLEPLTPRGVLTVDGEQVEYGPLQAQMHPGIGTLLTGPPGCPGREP

[3] = molecular target: T1, Sphingosine kinase 2 (Homo sapiens); conditions: at 1 µM
[4] = molecular target: Casein kinase II subunit alpha (Homo sapiens) (UniProt P68400); conditions: at 0.1 µM
Chain of Casein kinase II subunit alpha (Homo sapiens) (P68400 whole entry, looked up): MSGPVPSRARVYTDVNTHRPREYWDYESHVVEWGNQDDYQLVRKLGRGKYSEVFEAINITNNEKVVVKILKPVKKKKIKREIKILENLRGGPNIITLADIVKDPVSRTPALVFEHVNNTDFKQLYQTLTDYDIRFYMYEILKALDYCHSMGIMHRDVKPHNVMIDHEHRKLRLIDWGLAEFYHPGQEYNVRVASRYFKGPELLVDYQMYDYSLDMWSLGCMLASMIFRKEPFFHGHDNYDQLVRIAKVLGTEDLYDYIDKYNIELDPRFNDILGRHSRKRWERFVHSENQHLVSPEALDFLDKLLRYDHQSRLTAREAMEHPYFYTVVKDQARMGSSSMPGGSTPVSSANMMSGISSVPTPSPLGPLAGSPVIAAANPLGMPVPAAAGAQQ

[5] = molecular target: Casein kinase II subunit alpha (Homo sapiens) (UniProt P68400); conditions: at 1 µM
[6] = molecular target: T2, Inhibitor of nuclear factor kappa-B kinase subunit alpha (Homo sapiens) (UniProt O15111); conditions: at 0.1 µM
T2 sequence (whole entry): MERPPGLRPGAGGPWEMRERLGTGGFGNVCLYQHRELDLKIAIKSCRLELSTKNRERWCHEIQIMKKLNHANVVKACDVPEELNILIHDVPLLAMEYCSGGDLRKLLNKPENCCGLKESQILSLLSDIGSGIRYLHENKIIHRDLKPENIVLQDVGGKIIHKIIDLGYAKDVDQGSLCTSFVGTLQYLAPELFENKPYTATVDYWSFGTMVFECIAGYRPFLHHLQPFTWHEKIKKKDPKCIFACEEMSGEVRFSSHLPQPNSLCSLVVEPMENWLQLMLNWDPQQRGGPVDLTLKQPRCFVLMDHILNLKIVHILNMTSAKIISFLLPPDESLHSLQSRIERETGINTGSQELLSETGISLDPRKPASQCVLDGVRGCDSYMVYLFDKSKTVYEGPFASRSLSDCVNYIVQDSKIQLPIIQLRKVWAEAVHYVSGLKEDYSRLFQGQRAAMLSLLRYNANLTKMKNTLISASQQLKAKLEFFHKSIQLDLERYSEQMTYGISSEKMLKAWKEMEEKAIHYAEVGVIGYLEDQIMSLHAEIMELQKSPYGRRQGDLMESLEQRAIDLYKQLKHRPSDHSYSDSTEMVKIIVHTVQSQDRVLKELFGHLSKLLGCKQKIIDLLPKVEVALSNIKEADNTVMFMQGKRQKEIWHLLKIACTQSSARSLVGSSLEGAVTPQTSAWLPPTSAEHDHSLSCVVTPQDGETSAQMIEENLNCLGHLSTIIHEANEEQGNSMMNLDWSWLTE

[7] = molecular target: T2, Inhibitor of nuclear factor kappa-B kinase subunit alpha (Homo sapiens); conditions: at 1 µM
[8] = molecular target: T3, Inhibitor of nuclear factor kappa-B kinase subunit beta (Homo sapiens) (UniProt O14920); conditions: at 0.1 µM
T3 sequence (whole entry): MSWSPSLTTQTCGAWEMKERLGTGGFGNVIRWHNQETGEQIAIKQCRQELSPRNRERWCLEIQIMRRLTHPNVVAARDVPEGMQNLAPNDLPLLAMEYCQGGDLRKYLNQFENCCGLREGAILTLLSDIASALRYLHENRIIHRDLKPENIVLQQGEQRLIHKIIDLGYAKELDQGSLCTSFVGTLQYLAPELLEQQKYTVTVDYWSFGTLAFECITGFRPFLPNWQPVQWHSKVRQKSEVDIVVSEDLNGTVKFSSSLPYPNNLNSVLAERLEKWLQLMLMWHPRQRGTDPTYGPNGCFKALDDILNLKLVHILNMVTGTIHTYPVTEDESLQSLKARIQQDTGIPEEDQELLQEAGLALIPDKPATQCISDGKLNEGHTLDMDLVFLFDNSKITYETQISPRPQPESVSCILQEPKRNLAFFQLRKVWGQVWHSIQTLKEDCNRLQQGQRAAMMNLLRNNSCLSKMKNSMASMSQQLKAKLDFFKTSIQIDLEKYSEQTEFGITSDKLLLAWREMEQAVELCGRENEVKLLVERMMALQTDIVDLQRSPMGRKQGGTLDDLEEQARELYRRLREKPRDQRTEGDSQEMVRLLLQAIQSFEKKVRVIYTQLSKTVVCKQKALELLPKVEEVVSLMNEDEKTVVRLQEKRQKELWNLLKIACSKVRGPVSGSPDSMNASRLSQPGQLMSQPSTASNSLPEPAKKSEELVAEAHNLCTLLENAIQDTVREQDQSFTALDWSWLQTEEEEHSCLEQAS

[9] = molecular target: T3, Inhibitor of nuclear factor kappa-B kinase subunit beta (Homo sapiens); conditions: at 1 µM
[10] = molecular target: T4, Inhibitor of nuclear factor kappa-B kinase subunit epsilon (Homo sapiens) (UniProt Q14164); conditions: at 0.1 µM;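 further: mean inhibition of IKKε reported, from the GSK PKIS dataset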
T4 sequence (whole entry): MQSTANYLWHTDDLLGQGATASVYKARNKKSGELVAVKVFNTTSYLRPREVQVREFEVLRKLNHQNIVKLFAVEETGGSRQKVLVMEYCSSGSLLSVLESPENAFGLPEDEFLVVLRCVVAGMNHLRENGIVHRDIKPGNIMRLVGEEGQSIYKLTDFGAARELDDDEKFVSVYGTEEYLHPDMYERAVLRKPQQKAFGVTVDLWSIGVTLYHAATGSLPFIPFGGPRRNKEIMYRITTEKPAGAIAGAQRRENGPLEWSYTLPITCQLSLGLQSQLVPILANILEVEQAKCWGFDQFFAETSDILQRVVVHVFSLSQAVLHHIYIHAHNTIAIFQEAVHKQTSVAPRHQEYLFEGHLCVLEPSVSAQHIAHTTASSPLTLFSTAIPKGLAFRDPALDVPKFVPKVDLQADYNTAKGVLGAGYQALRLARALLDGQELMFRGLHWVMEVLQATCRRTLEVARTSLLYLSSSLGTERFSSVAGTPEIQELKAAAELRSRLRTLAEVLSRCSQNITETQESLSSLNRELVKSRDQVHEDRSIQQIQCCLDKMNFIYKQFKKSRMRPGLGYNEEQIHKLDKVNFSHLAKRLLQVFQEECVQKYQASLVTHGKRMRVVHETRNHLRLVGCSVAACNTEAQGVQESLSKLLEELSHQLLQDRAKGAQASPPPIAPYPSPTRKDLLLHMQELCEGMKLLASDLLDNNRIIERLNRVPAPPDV

Chain of Sphingosine kinase 1 (Homo sapiens) (Q9NYA1 whole entry): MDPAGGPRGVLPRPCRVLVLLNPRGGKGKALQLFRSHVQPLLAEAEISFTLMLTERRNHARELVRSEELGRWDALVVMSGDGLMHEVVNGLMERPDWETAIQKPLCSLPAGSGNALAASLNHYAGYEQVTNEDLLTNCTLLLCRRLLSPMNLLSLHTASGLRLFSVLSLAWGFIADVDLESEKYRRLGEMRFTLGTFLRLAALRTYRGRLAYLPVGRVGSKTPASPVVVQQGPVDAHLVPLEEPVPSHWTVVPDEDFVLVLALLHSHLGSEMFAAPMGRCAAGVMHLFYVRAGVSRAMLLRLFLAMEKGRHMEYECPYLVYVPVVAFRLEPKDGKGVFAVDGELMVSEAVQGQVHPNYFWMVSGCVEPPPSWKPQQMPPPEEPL

SMILES	inhibition [1] [%]	inhibition [2] [%]	inhibition [3] [%]	inhibition [4] [%]	inhibition [5] [%]	inhibition [6] [%]	inhibition [7] [%]	inhibition [8] [%]	inhibition [9] [%]	inhibition [10] [%]
Cc1ccc(C(=O)NC2CCC2)cc1-c1ccc(C(=O)NCC2CC2)cc1	-2.08	0.15	-0.32	0.14	-0.02	5.36	2.23	3.94	0.66	3.52
CCc1cccc(CC)c1/C=C/c1cncc(C(=O)NC)c1	-1.72	0.98	1.95	-0.28	-1.26	-2.82	-5.51	4.86	2.91	1.34
O=C(Nc1n[nH]c2nc(-c3ccc(O)cc3)c(Br)cc12)C1CC1	-0.49	-0.76	-0.74	3.43	5.84	8.51	12.4	6.98	9.61	8.95
CN(c1ccc(NC(=O)Nc2c(Cl)cccc2Cl)cc1)c1ccnc(Nc2cccc(CS(C)(=O)=O)c2)n1	-2.39	0.77	-0.82	2.18	6.66	-7.42	–	3.11	2.65	6.91
Fc1ccc(-c2ncn(C3CCNCC3)c2-c2ccnc(Oc3ccc4c(c3)OCO4)n2)cc1	-2.26	-0.59	0	11.3	3.74	5	9.09	6.93	8.89	7.17
C[C@@H](Oc1cc(-n2cnc3ccc(OCC4CCN(C)CC4)cc32)sc1C(N)=O)c1ccccc1Cl	1.57	–	-0.12	6.48	19.4	5.03	1.69	1.98	3.37	2.73
COc1ccc2cc(-c3c(-c4ccncc4)nc(-c4ccc(S(C)(=O)=O)cc4C)n3C)ccc2c1	-0.37	-0.27	4.01	3.63	4.57	-0.1	3.23	6.82	7.83	6.25
N#Cc1ccc(Oc2nccc(-c3c(-c4ccc(F)cc4)ncn3C3CCNCC3)n2)cc1	0.37	-1.27	-0.57	–	4.89	11.3	4.73	8.59	5.99	9.95
Nc1nccc(-c2c(-c3ccc(F)cc3)ncn2C2CCC(O)CC2)n1 (centres undefined)	-4.02	2.29	0.26	-0.03	1.03	2.77	5.56	0.1	-1.66	-3.9
O=C(NCC1CC1)c1ccc(-c2cccc(C(=O)NC3CC3)c2)cc1	-3.07	0.02	1.28	0.31	-2.23	4.96	0.42	1.17	0.13	3.8
CN(C)c1ccc2c(c1)/C(=C/Nc1ccc(S(N)(=O)=O)cc1)C(=O)N2	-2.05	0.7	0.06	2.93	18	1.67	6.64	2.49	1.1	4.67
CS(=O)(=O)CCNCc1ccc(-c2ccc3ncnc(Nc4ccc(OCc5ccccc5)c(Br)c4)c3c2)o1	-1.39	-0.25	-1.58	13.7	5.24	3.37	1.56	9.38	11	6.98
NC(=O)c1cc(-c2ccncc2)cc(-c2ccccc2)c1N	1.79	-0.11	-1.58	2.36	2.75	–	–	9.18	27.5	6.3
COc1cc2ncn(-c3cc(OCc4ccccc4C(F)(F)F)c(C(C)=O)s3)c2cc1OC	-6.56	-0.29	-1.72	5.99	2.45	2.23	7.97	5.2	9.05	6.32
Fc1ccc(-c2ncn(C3CCNCC3)c2-c2ccnc(Oc3ccc(F)c(F)c3)n2)cc1	-0.78	1.4	-2.94	1.69	3.12	-1.24	3.68	6.9	5.72	6.6
CN(C)CCOc1ccc(-c2cc(-c3ccc4c(c3)CCC4=NO)c(-c3ccncc3)o2)cc1	-2.32	-0.68	0.96	-3	0.33	-4.03	–	-1.54	-1.92	-1.86
COC(=O)Nc1nc2ccc(Sc3ccc(NC(=O)Nc4cc(C(F)(F)F)ccc4F)cc3)cc2[nH]1	4.23	-0.54	-0.1	2.02	6.92	2.75	-2	-0.76	-1.08	-0.58
